Data on 18 compounds can be found in PubChem BioAssay.

Activity calls are given as the source filed them. Unless noted, no rule for the calls is given here.

Assay [1] in a line: liver-stage malaria parasite load reduction – cell-based, known kinase inhibitor set, luminescence, hepatoma host viability (AID 624392).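 Also: infected cells incubated roughly two days before readout.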 To be noted: Plasmodium liver stage in hepatoma cells, luciferase luminescence, concentration not given here; liver cell % of control: measured here: host liver cell viability; parasite % of control: stronger effect = lower value.
Assay [2] is described as follows: altered dexamethasone sensitivity, NF-kB reporter, cell-based, luciferase, IL-1B stimulus (AID 624486).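 As to percent of negative control (+Dex): 100% = mean signal of vehicle control wells on the plate.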 The note with it: IL-1B + dexamethasone, luminescence; percent of negative control (+Dex): actives lie on both sides, concentration not given here; z-score: measured here: IL-1B alone, no Dex.
Assay [3] is described as follows: C. elegans survival during P. aeruginosa infection – whole organism (AID 651566).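 Also: tested at 14 µM; sign flipped so higher z means a lower ratio.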 The note with it: C. elegans killed by P. aeruginosa, survival ratio.
A short description of assay [4]: pro-inflammatory signaling induction in mouse macrophages – cell-based, murine, luminescence (AID 652131). To be noted: murine macrophage pro-inflammatory reporter, stronger effect = higher value.
Assay [5] can be described thus: inducers of IRF3 signaling, differentiated THP-1 – cell-based, PMA-stimulated THP-1, luminescence (AID 1053176). The note with it: PMA-differentiated THP-1, IRF3 reporter luminescence; stronger effect = higher value.
A short description of assay [6]: MELAS cybrid and Rieske KO viability enhancers – cell-based, MELAS cybrids, Rieske KO mouse fibroblasts, CellTiter-Glo, primary screen (AID 1508586;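 active = mean z-score across replicates of 1.96 or higher in either the MELAS or the Rieske mutant cell line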;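 also: z relative to plate mean and SD of compound and empty wells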). The note with it: low glucose. (In general: ATP-based viability assays read luminescence as a measure of living cells.)
The target in assay [7] is Cellular tumor antigen p53 (Homo sapiens) (UniProt P04637). The experiment in a line: GFP-p53 level modulators in HPV16+ cells – imaging, known kinase inhibitor set, EGFP/DsRed ratio (AID 1053116).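 Also: cells exposed to compounds for 24 h at 37 °C before reading.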 To be noted: GFP-p53 stability, stronger effect = higher value; EGFP object count: measured here: GFP-p53 positive objects count.
Sequence of Cellular tumor antigen p53 (Homo sapiens) (P04637 whole entry, looked up): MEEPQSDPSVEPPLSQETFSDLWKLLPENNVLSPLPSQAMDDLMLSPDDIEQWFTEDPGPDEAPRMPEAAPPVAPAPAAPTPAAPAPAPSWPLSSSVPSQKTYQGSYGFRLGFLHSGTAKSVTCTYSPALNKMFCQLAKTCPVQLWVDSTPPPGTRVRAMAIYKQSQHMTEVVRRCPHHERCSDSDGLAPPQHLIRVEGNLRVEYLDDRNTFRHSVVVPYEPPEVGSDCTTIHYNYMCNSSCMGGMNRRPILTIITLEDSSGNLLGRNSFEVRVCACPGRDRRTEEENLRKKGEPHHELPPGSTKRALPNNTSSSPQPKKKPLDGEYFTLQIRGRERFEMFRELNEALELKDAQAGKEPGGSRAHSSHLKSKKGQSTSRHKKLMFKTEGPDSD
A short description of assay [8]: Wnt pathway potentiators raising nuclear beta-catenin – imaging, WNT3A-conditioned medium, mouse C2C12, NPC library, primary screen (AID 1117326; in the data active = nuclear beta-catenin stimulation mostly above about 4.2%, no sharp cut-off; inactive = mostly below about 10%). The note with it: stronger effect = higher value.
The nature of assay [9]: stimulators of insulin release from INS-1E, primary screen, cell-based, 5 mM glucose, NPC library (AID 1117329;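 active = compound raises insulin release from rat beta cells at 5 mM glucose, no numeric limit stated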). The note with it: rat INS-1E insulin secretion, at 10 µM, stronger effect = higher value.
A short description of assay [10]: growth inhibition of GSK3B-pretreated HCT116 cells – cell-based, CellTiter-Glo, 0.2 to 20 µM (AID 1117336;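 active = compounds lowering colon cancer cell viability after pretreatment blocking the GSK3B kinase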). The note with it: HCT116 viability after GSK3B inhibitor, at 20 µM, stronger effect = higher value.
Assay [11] can be described thus: inhibition of endothelial tube formation, primary screen, imaging, VEGF stimulated, CD31 staining, tube area, NPC library (AID 1117340;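 active = compound that reduces growth-factor-driven endothelial tube area in a mixed cell culture, no cutoff stated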). To be noted: VEGF-stimulated ADSC/ECFC co-culture, at 10 µM, stronger effect = higher value.
Assay [12] is described as follows: GLP1 release stimulators, primary, NCI-H716, NPC library (AID 1117341;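 active = compound raises GLP1 secretion from the human gut endocrine cells, with no numeric limit stated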). The note with it: NCI-H716 cells, at 10 µM, stronger effect = higher value.
A short description of assay [13]: HCT116 colon cancer cell growth inhibition, primary screen, CellTiter-Glo luminescence, NPC library (AID 1117342;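 active = compounds that lower survival of HCT116 colon cancer cells in the luminescence readout, no numeric limit stated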). To be noted: at 20 µM (top of the series).
Assay [14] can be described thus: reduced SW480 viability measured with CellTiter-Glo, NPC library, primary (AID 1117343;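 active = compounds that lower viability of the colon cancer cells in the luminescence readout, with no numeric limit stated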). The note with it: CellTiter-Glo luminescence; at 20 µM (top of the series).
Assay [15] can be described thus: NPC library primary testing for decreased DLD-1 cell viability via CellTiter-Glo (AID 1117346;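 active = compounds that lower survival of DLD-1 colon cancer cells in the luminescence readout, no cutoff given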). To be noted: DLD-1 viability, CellTiter-Glo luminescence; at 20 µM (top of the series).
Where [16] appears, read: MELAS cybrid survival, CellTiter-Glo 48 h, stronger effect = higher value.
[17] abbreviates: Rieske KO mouse fibroblast survival, CellTiter-Glo 72 h.

Compound `Fc1ccc(-c2ncn(C3CCNCC3)c2-c2ccnc(Oc3cccc(C(F)(F)F)c3)n2)cc1` came in with a liver cell % of control in assay [1] of 97%. In assay [1], the parasite % of control is 156% (inactive). The percent of negative control (+Dex) in [2] was 97% (inactive). The z-score in assay [2] is 0.355; in assay [3] it was 0.19 (inactive); in [4], -0.64 (inactive); in [6] (setting [16]) it was -0.429 (inactive); in [6] (setting [17]), -0.412. Besides, the fraction signal in [5] was 0.0045 (inactive).
In the case of `Fc1ccc(-c2ncn(C3CCNCC3)c2-c2ccnc(Oc3ccccc3)n2)cc1`, the liver cell % of control in assay [1] turned out to be 73.1%. The parasite % of control in assay [1] is 120% (inactive). In addition, in assay [2], the percent of negative control (+Dex) was 102% (inactive). Besides, the z-score in assay [2] is 0.6; in assay [3] it was 0.255 (inactive); in [4], 0.32 (inactive); in [6] (setting [16]) it was -0.224 (inactive); in assay [6] (setting [17]) it was -0.286. The fraction signal in [5] was -0.004 (inactive).
Regarding `COc1cc[nH]c1C=C1C(=O)Nc2ccccc21`, in assay [1], the liver cell % of control amounted to 116% and the parasite % of control was 24.2% (inactive). In addition, in assay [2], the percent of negative control (+Dex) is 148% (active) and the z-score is 6.7. Moreover, in assay [7], the EGFP object count is 6 and the EGFP/DsRed ratio is 0.263 (inactive). The fraction signal in assay [5] is -0.02 (inactive).
In the case of `COCC(N=C1NC(=O)C(=Cc2ccc3ncccc3c2)S1)c1ccccc1` (centres undefined), in [1], the liver cell % of control turned out to be 98.8% and the parasite % of control is 49.5% (inactive). Also, in assay [2], the percent of negative control (+Dex) was 98% (inactive) and the z-score stood at 0.145. Besides, in assay [7], the EGFP object count was found to be 6.5 and the EGFP/DsRed ratio was 0.249 (inactive). The fraction signal in assay [5] was -0.005 (inactive).
Turning to `CS(=O)(=O)CCc1cccc(C(=O)c2cnn(-c3ccc(F)cc3)c2N)c1`, in assay [1], the liver cell % of control stood at 95.7% and the parasite % of control is 45.3% (inactive). Also, in [2], the percent of negative control (+Dex) is 102% (inactive) and the z-score was 1.1. Further, in assay [7], the EGFP object count amounted to 1.5 and the EGFP/DsRed ratio is 0.152 (inactive). The fraction signal in assay [5] was -0.0075 (inactive).
For `Cn1cc(C2=C(c3cccc4ccccc34)C(=O)NC2=O)c2ccccc21`, in assay [1], the liver cell % of control came out at 108% and the parasite % of control was 33.9% (inactive). In [2], the percent of negative control (+Dex) was 95.5% (inactive) and the z-score was -1.1. Besides, in [7], the EGFP object count was 14 and the EGFP/DsRed ratio is 0.386 (inactive). Also, the fraction signal in assay [5] was -0.007 (inactive).
Consider `COc1ccccc1Oc1nccc(-c2c(-c3ccc(F)cc3)ncn2C2CCNCC2)n1`, for which, in assay [1], the liver cell % of control is 89.7%. Also, in [1], the parasite % of control is 136% (inactive). Further, the percent of negative control (+Dex) in assay [2] was 104% (inactive). In addition, the z-score in [2] was 0.275; in [3] it was 0.105 (inactive); in [4] it was 0.324 (inactive); in assay [6] (setting [16]) it was -0.339 (inactive); in [6] (setting [17]) it was -0.367. Also, the fraction signal in assay [5] was 0.001 (inactive).
Regarding `Cn1cc(C2=C(c3cn(CCCCO)c4ccccc34)C(=O)NC2=O)c2ccccc21`, in [1], the liver cell % of control stood at 84% and the parasite % of control is 14.3% (inactive). In addition, in assay [2], the percent of negative control (+Dex) is 108% (inactive) and the z-score is -1.57. Further, in assay [7], the EGFP object count worked out at 32.5 and the EGFP/DsRed ratio is 0.668 (inactive). Besides, in [5], the fraction signal was -0.005 (inactive).
As for `Cn1c(=O)c(Oc2ccc(F)cc2F)cc2cnc(NCC(C)(C)O)nc21`, in assay [1], the liver cell % of control stood at 102% and the parasite % of control is 62.1% (inactive). Moreover, in [2], the percent of negative control (+Dex) was 101% (inactive) and the z-score is -0.01. Further, in assay [7], the EGFP object count came to 4 and the EGFP/DsRed ratio is 0.146 (inactive). For the same compound, the fraction signal in assay [5] is -0.001 (inactive).
Consider `Cc1ccccc1-n1ncc(C(=O)c2ccccc2)c1N`, for which, in assay [1], the liver cell % of control was 104% and the parasite % of control is 52.3% (inactive). Further, in [2], the percent of negative control (+Dex) was 120% (inactive) and the z-score was found to be 1.31. Also, in assay [7], the EGFP object count is 5 and the EGFP/DsRed ratio is 0.225 (inactive). In [5], the fraction signal was -0.0005 (inactive).
Regarding `COc1cccc2c1c(C1=C(c3cn(C)c4ccccc34)C(=O)NC1=O)cn2C`, in assay [1], the liver cell % of control amounted to 85.8% and the parasite % of control is 34.6% (inactive). Besides, in assay [2], the percent of negative control (+Dex) was 103% (inactive) and the z-score is 0.84. Moreover, in assay [7], the EGFP object count worked out at 12.5 and the EGFP/DsRed ratio was 0.282 (inactive). In addition, in [5], the fraction signal was -0.0155 (inactive).
`Cn1c(=O)c(Oc2ccc(F)cc2F)cc2cnc(NC3CCS(=O)(=O)CC3)nc21`: in assay [1], the liver cell % of control worked out at 106% and the parasite % of control was 43.3% (inactive). Further, in assay [2], the percent of negative control (+Dex) is 97.5% (inactive) and the z-score amounted to 0.51. In [7], the EGFP object count worked out at 5 and the EGFP/DsRed ratio was 0.324 (inactive). In addition, the fraction signal in [5] is 0.001 (inactive).
In the case of `O=C(O)CCC(=O)O`, the nuclear beta-catenin stimulation in [8] (at 10 µM) is 0% (inactive); in assay [8] (stimulation, at 2 µM), 0.2%. Further, the insulin secretion stimulation in assay [9] is -1% (inactive). Also, the viability decrease in assay [10] is -5.25% (inactive). In addition, in [11], the tube area decrease was -24.1% (inactive). Further, the GLP1 secretion stimulation in assay [12] was 1.6% (inactive). For the same compound, in [13], the inhibition of viability is -15.8% (inactive). Also, the viability decrease (inhibition) was 10% (inactive) in assay [14] and -6.5% (inactive) in assay [15].
For `C[C@@H]1C[C@H]2[C@@H]3CCC4=CC(=O)C=C[C@]4(C)[C@@]3(F)[C@@H](O)C[C@]2(C)[C@@]1(O)C(=O)COC(=O)c1ccncc1`, the nuclear beta-catenin stimulation in assay [8] (at 10 µM) is 2.8% (inactive); in assay [8] (stimulation, at 2 µM), 2.8%. Further, in assay [9], the insulin secretion stimulation was -1% (inactive). The viability decrease in [10] was -41.3% (inactive). The tube area decrease in assay [11] was -2.4% (inactive). In addition, in assay [12], the GLP1 secretion stimulation is -1.9% (inactive). Besides, the inhibition of viability in assay [13] was -4.43% (inactive). Also, the viability decrease (inhibition) is 5.8% (inactive) in assay [14] and -18.6% (inactive) in [15].
As for `Fc1ccc(-c2ncn(C3CCNCC3)c2-c2ccnc(Oc3ccc(F)c(F)c3)n2)cc1`, the liver cell % of control in [1] was 83%. The parasite % of control in assay [1] is 166% (inactive). For the same compound, the percent of negative control (+Dex) in [2] was 106% (inactive). In addition, the z-score in assay [2] is 1.34; in assay [3], 0.595 (inactive); in [4] it was 0.167 (inactive); in [6] (setting [16]), -0.134 (inactive); in assay [6] (setting [17]), -0.514. Also, the fraction signal in assay [5] is 0.003 (inactive).
`C[C@@H](Oc1cc(-n2cnc3ccc(OC4CCN(C)CC4)cc32)sc1C(N)=O)c1ccccc1Cl` returned a liver cell % of control in assay [1] of 70.4%. Moreover, the parasite % of control in assay [1] was 183% (inactive). For the same compound, the percent of negative control (+Dex) in assay [2] is 73% (inactive). Moreover, the z-score was -2.66 in assay [2]; -0.3 (inactive) in [3]; -1.72 (inactive) in [4]; -0.022 (inactive) in assay [6] (setting [16]); -0.0227 in [6] (setting [17]). Also, in assay [5], the fraction signal is -0.008 (inactive).
As to `CC(NC(CCc1ccccc1)C(=O)O)C(=O)N1C(=O)N(C)CC1C(=O)O` (centres undefined), the nuclear beta-catenin stimulation in [8] (at 10 µM) was -1.2% (inactive); in assay [8] (stimulation, at 2 µM), 1.8%. For the same compound, in [9], the insulin secretion stimulation is 5.3% (inactive). In addition, in [10], the viability decrease is -39.7% (inactive). The tube area decrease in [11] is 6% (inactive). The GLP1 secretion stimulation in [12] was -5.4% (inactive). For the same compound, the inhibition of viability in assay [13] is 2.8% (inactive). The viability decrease (inhibition) in assay [14] was 4.5% (inactive); in [15] it was -6% (inactive).
For `CCCN(CCc1cccs1)[C@H]1CCc2c(O)cccc2C1`, the nuclear beta-catenin stimulation in [8] (at 10 µM) was 0.6% (inactive); in [8] (stimulation, at 2 µM), -2.2%. Also, in [9], the insulin secretion stimulation is 8.95% (inactive). Besides, the viability decrease in assay [10] was 48.4% (inactive). The tube area decrease in assay [11] is 0.6% (inactive). Also, the GLP1 secretion stimulation in assay [12] is 2.4% (inactive). Also, the inhibition of viability in assay [13] is 65.2% (active). Moreover, the viability decrease (inhibition) in [14] is 30.3% (inactive); in [15], 9.7% (inactive).
